Laboratory results reported in the supplement of paper PMC10849652.
The full data set covers some 8,800 targets. This sample favours those with a hit. About 0.5% of all pairs of compound and target were hits.

Assays:
Experiment in all cases: log2 fold change, soluble protein after heating vs DMSO (PISA); higher = thermal stabilisation; K562 lysate, 10 uM; active = over 0.2 and 3.5 SD of the protein, either way, in both replicates (recomputed)
[1] = compound: NCC(=O)Nc1ccc(-n2nc(C(F)(F)F)cc2-c2ccc3c(ccc4ccccc43)c2)cc1
Outline: (§1)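 Following dounce homogenisation of K562 pellets in PBS pH 7.4 with 1 mM MgCl2, crude extract at 1 mg/mL protein was incubated for 30 min with 10 μM compound. Aliquots were then heated for 3 min over 48°C-58°C and pooled, NP-40 was added to 0.5% at 4°C, and soluble protein was recovered as the supernatant at 21,000xg for 90 min. Channel-sum-equalised TMTpro 16plex LC-MS/MS quantified this protein. Each value, from duplicates, is a log-two fold change in thermal stability relative to solvent controls.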

vorinostat = compound: O=C(CCCCCCC(=O)Nc1ccccc1)NO [vorinostat]
Outline: as §1

silmitasertib = compound: O=C(O)c1ccc2c(c1)nc(Nc1cccc(Cl)c1)c1ccncc12 [silmitasertib]
Outline: as §1

[2] = compound: O=C1NC(=O)C(c2cnc3ccccn23)=C1c1cn2c3c(cc(F)cc13)CN(C(=O)N1CCCCC1)CC2
Outline: as §1

entospletinib = compound: c1cn2cc(-c3ccc4cn[nH]c4c3)nc(Nc3ccc(N4CCOCC4)cc3)c2n1 [entospletinib]
Outline: as §1

Measured: log2 fold change

QKI (UniProt Q96PU8)
inactive: [1] -0.008 | vorinostat -0.147 | silmitasertib 0.021 | [2] 0.045 | entospletinib 0.007

PDAP1 (UniProt Q13442)
inactive: [1] 0.014 | vorinostat 0.118 | silmitasertib 0.005 | [2] -0.004 | entospletinib -0.027

PPOX (UniProt P50336)
inactive: [1] 0 | vorinostat -0.142 | silmitasertib 0.11 | [2] 0.016 | entospletinib 0

PRKRA (UniProt O75569)
inactive: [1] 0.023 | silmitasertib -0.022 | [2] 0.024 | entospletinib 0.041
active: vorinostat -0.773

PCBP2 (UniProt H3BRU6)
active: vorinostat -0.662
inactive: [1] 0.139 | silmitasertib -0.102 | [2] -0.053 | entospletinib 0.061

PIK3R2 (UniProt O00459)
inactive: [1] -0.007 | vorinostat -0.245 | silmitasertib 0.201 | [2] -0.029 | entospletinib -0.092

PITRM1 isoform 2 (UniProt Q5JRX3)
inactive: [1] 0.003 | vorinostat 0.111 | silmitasertib 0.006 | [2] -0.011 | entospletinib 0.002

PTPN23 (UniProt Q9H3S7)
UniProt Q9H3S7, sequence (Q9H3S7 whole entry, looked up): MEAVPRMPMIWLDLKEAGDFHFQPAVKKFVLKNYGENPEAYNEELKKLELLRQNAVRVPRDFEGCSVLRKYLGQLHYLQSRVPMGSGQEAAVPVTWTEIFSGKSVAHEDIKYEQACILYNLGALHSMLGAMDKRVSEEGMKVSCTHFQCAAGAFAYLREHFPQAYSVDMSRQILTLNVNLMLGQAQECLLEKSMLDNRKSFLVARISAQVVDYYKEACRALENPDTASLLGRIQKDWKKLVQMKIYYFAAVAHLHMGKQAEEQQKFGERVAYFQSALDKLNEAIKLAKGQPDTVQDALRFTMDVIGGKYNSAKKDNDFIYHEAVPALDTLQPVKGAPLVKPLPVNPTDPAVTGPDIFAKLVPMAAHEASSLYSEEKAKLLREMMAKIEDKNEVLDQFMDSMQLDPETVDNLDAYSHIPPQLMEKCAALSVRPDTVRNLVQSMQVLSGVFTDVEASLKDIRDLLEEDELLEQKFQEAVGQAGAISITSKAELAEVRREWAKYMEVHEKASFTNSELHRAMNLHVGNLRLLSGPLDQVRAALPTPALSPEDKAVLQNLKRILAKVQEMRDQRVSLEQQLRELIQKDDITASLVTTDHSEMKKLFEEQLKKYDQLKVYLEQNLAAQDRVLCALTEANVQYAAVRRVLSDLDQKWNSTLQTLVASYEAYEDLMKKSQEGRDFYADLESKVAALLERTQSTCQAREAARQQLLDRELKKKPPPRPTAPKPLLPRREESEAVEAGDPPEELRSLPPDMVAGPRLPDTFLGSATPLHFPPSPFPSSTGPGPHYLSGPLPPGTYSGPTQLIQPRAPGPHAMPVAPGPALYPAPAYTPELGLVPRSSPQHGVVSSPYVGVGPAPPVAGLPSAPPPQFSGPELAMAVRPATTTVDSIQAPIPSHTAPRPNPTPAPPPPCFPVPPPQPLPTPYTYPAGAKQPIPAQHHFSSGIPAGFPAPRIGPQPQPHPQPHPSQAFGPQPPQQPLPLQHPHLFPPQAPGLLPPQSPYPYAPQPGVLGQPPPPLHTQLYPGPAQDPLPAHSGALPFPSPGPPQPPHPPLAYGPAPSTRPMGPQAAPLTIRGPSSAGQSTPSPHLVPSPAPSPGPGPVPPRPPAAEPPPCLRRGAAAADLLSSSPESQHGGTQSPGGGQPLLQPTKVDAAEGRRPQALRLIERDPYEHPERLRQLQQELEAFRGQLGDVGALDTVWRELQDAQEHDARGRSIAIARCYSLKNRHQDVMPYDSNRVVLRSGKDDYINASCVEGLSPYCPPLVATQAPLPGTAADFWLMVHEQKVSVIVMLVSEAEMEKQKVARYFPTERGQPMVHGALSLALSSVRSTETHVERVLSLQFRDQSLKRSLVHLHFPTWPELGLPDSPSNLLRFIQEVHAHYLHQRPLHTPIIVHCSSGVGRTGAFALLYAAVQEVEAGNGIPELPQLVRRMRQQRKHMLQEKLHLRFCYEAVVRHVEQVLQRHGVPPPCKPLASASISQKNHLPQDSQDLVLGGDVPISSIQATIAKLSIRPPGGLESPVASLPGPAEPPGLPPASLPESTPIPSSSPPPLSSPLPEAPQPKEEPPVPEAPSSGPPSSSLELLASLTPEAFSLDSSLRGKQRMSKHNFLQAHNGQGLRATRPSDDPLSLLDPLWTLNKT
active: vorinostat -0.266
inactive: [1] -0.011 | silmitasertib -0.007 | [2] 0 | entospletinib 0.009

PTGR2 (UniProt Q8N8N7)
inactive: [1] -0.083 | silmitasertib -0.002 | [2] 0.11 | entospletinib -0.005
active: vorinostat 0.656

PTS (UniProt Q03393)
UniProt Q03393, sequence (Q03393 whole entry, looked up): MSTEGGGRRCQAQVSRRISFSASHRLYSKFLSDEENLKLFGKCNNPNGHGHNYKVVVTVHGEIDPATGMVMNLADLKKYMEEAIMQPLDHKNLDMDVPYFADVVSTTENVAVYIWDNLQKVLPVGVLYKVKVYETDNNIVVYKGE
inactive: [1] 0.053 | vorinostat 0.006 | silmitasertib 0.009 | [2] -0.151 | entospletinib 0.032

PCYT1B (UniProt Q9Y5K3)
inactive: [1] -0.03 | vorinostat 0.064 | silmitasertib -0.062 | [2] -0.027 | entospletinib 0.002

PRIM1 (UniProt P49642)
inactive: [1] -0.015 | silmitasertib 0.049 | [2] 0.024 | entospletinib 0.035
active: vorinostat -0.284

PPP2R5C isoform 2 (UniProt Q13362)
inactive: [1] -0.004 | vorinostat -0.12 | silmitasertib 0.015 | [2] 0.086

PPP2R5C isoform 5 (UniProt Q13362)
inactive: [1] 0.002 | vorinostat 0.049 | silmitasertib 0.019 | [2] 0.022 | entospletinib 0.011

PKP3 isoform 2 (UniProt Q9Y446)
active: vorinostat -0.286
inactive: [1] -0.021 | silmitasertib -0.043 | [2] -0.063 | entospletinib 0.002

PEX2 (UniProt P28328)
inactive: [1] -0.055 | vorinostat -0.25 | silmitasertib 0.042 | [2] 0.043

PDE4DIP isoform 4 (UniProt Q5VU43)
inactive: [1] 0.077 | vorinostat 0.029 | silmitasertib -0.029 | [2] 0.057 | entospletinib -0.025

PDCD6IP isoform 2 (UniProt Q8WUM4)
inactive: [1] -0.001 | silmitasertib 0.019 | [2] -0.006 | entospletinib 0.018
active: vorinostat -0.473

PIP4P2 (UniProt Q8N4L2)
inactive: [1] 0.004 | vorinostat 0.029 | silmitasertib 0.034 | [2] 0.034 | entospletinib -0.05

PFKFB3 isoform 4 (UniProt Q16875)
inactive: [1] 0.025 | silmitasertib 0.108 | [2] 0.017 | entospletinib -0.006
active: vorinostat -0.34

POLR2M (UniProt P0CAP2)
inactive: [1] 0.034 | vorinostat 0 | silmitasertib -0.029 | [2] -0.027 | entospletinib 0.076

PPIL3 (UniProt Q9H2H8)
inactive: [1] 0.084 | vorinostat -0.155 | silmitasertib -0.022 | [2] 0.029 | entospletinib -0.016

PEF1 (UniProt Q9UBV8)
inactive: [1] -0.186 | silmitasertib -0.005 | [2] -0.008 | entospletinib -0.009
active: vorinostat 0.467

PLEKHF1 (UniProt Q96S99)
inactive: [1] -0.019 | silmitasertib 0.07 | [2] -0.014 | entospletinib 0.014
active: vorinostat -0.272

PIK3C3 (UniProt Q8NEB9)
inactive: [1] -0.04 | vorinostat -0.066 | silmitasertib 0.037 | [2] 0.019 | entospletinib -0.014

PIK3CD (UniProt O00329)
inactive: [1] -0.059 | silmitasertib 0.223 | [2] -0.004
active: vorinostat -0.516

PICALM (UniProt Q13492)
UniProt Q13492, sequence (Q13492 whole entry, looked up): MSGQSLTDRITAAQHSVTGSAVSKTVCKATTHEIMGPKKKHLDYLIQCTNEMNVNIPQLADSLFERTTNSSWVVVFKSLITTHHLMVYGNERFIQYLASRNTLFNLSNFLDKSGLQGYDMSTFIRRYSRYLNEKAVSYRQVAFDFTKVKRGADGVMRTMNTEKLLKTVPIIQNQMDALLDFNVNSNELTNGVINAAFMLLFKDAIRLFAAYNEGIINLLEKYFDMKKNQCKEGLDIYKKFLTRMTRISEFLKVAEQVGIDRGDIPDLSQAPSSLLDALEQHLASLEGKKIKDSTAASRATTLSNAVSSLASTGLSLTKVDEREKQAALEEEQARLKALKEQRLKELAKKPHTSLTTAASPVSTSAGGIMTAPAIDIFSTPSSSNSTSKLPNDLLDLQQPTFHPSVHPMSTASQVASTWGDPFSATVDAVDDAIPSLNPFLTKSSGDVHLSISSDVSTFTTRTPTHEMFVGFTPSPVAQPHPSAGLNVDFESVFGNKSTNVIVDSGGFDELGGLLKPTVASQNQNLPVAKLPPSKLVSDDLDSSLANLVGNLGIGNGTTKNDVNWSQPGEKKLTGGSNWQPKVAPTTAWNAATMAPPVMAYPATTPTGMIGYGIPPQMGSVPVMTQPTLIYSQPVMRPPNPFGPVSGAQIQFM
inactive: [1] 0.02 | vorinostat 0.048 | silmitasertib 0.003 | [2] -0.019 | entospletinib -0.005

PRKCSH isoform 2 (UniProt P14314)
UniProt P14314, sequence (P14314 whole entry, looked up): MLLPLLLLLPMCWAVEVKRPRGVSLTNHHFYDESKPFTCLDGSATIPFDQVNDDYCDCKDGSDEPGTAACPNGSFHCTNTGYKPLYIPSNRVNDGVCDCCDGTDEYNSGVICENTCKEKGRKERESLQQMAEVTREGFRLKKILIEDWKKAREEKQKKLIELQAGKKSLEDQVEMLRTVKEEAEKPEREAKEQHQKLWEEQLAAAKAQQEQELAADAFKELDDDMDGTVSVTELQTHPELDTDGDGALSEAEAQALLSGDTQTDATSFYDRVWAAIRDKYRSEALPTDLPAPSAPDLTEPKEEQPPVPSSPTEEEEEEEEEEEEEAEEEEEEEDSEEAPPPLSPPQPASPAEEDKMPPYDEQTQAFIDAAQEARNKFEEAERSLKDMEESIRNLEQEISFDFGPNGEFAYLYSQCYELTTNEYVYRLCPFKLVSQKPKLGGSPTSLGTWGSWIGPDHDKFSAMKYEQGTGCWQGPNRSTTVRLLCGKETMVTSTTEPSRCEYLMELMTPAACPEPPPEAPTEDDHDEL
inactive: [1] -0.046 | vorinostat 0.126 | silmitasertib -0.057 | [2] -0.019 | entospletinib 0.037

PDS5A (UniProt Q29RF7)
active: vorinostat -0.525
inactive: [1] -0.001 | silmitasertib 0.073 | [2] -0.01 | entospletinib 0.047

PLXNB2 (UniProt O15031)
inactive: [1] 0.003 | vorinostat 0.033 | silmitasertib 0.001 | [2] 0.019 | entospletinib -0.03

PHKA2 (UniProt P46019)
active: vorinostat -0.29
inactive: [1] 0.017 | silmitasertib 0.105 | [2] -0.048 | entospletinib -0.012

PRKAR2A (UniProt P13861)
inactive: [1] 0.005 | vorinostat -0.037 | silmitasertib -0.008 | [2] -0.06 | entospletinib -0.035

PRKCB isoform 2 (UniProt P05771)
UniProt P05771, sequence (P05771 whole entry, looked up): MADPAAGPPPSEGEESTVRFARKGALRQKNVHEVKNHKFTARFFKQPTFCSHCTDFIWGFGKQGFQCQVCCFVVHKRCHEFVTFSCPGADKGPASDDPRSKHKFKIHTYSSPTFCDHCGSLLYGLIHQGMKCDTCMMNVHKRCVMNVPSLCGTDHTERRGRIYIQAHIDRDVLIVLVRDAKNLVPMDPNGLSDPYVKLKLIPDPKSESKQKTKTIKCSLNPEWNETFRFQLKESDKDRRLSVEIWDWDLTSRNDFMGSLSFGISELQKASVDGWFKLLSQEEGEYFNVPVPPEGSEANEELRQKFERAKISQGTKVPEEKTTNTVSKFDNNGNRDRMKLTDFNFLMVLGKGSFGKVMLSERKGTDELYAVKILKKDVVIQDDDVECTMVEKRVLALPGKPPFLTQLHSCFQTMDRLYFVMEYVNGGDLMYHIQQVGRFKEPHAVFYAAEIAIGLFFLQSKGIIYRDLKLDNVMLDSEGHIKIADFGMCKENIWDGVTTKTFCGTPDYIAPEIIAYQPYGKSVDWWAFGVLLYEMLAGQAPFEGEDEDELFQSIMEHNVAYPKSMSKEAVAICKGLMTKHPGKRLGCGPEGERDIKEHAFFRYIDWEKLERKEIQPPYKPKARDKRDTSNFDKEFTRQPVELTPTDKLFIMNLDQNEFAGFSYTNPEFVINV
inactive: [1] 0.046 | vorinostat -0.145 | silmitasertib 0.012 | [2] -0.164 | entospletinib 0.004

PYCR2 (UniProt Q96C36)
inactive: [1] 0.002 | vorinostat 0.1 | silmitasertib -0.008 | [2] 0.015 | entospletinib 0

PMPCA (UniProt Q10713)
inactive: [1] 0.031 | vorinostat 0.033 | silmitasertib -0.044 | [2] 0.003 | entospletinib -0.019

PRKDC (UniProt P78527)
inactive: [1] -0.089 | [2] 0.207 | entospletinib 0.013
active: vorinostat -0.426 | silmitasertib 0.762

PIK3CG (UniProt P48736)
inactive: [1] -0.111 | vorinostat -0.037 | silmitasertib 0.04 | [2] -0.027 | entospletinib -0.073

PRKCSH (UniProt K7ELL7)
inactive: [1] 0.132 | vorinostat 0.109 | silmitasertib 0.016 | [2] 0.016 | entospletinib -0.097

PCBP2 isoform 8 (UniProt Q15366)
active: vorinostat -0.489
inactive: [1] -0.06 | silmitasertib -0.037 | [2] 0.054 | entospletinib -0.091

PPP1R8 (UniProt Q12972)
inactive: [1] 0.02 | vorinostat 0.04 | silmitasertib -0.009 | [2] -0.017 | entospletinib 0.025

POLR2F (UniProt P61218)
inactive: [1] -0.019 | vorinostat 0.171 | silmitasertib 0.008 | [2] 0.027 | entospletinib -0.086

PCBP3 (UniProt P57721)
inactive: [1] 0.016 | silmitasertib 0.001 | [2] -0.001 | entospletinib 0.016
active: vorinostat -0.371

PPP2CA (UniProt P67775)
inactive: [1] -0.079 | vorinostat 0.076 | silmitasertib -0.021 | [2] -0.004 | entospletinib 0

PRMT8 (UniProt Q9NR22)
inactive: [1] 0.067 | vorinostat -0.157 | silmitasertib -0.018 | [2] -0.017 | entospletinib 0.002

PYURF (UniProt Q96I23)
inactive: vorinostat -0.007 | silmitasertib -0.001 | [2] -0.055 | entospletinib -0.048
active: [1] -0.346

PIKFYVE (UniProt Q9Y2I7)
inactive: [1] 0.031 | silmitasertib 0.03 | [2] -0.026 | entospletinib -0.014
active: vorinostat -0.476

PI4KB (UniProt Q9UBF8)
inactive: [1] -0.085 | vorinostat -0.132 | silmitasertib 0.151 | [2] -0.044 | entospletinib 0.184

PPFIA2 (UniProt O75334)
inactive: [1] 0.05 | vorinostat -0.053 | silmitasertib -0.074 | [2] 0.069 | entospletinib -0.036

PCIF1 (UniProt Q9H4Z3)
UniProt Q9H4Z3, sequence (Q9H4Z3 whole entry, looked up): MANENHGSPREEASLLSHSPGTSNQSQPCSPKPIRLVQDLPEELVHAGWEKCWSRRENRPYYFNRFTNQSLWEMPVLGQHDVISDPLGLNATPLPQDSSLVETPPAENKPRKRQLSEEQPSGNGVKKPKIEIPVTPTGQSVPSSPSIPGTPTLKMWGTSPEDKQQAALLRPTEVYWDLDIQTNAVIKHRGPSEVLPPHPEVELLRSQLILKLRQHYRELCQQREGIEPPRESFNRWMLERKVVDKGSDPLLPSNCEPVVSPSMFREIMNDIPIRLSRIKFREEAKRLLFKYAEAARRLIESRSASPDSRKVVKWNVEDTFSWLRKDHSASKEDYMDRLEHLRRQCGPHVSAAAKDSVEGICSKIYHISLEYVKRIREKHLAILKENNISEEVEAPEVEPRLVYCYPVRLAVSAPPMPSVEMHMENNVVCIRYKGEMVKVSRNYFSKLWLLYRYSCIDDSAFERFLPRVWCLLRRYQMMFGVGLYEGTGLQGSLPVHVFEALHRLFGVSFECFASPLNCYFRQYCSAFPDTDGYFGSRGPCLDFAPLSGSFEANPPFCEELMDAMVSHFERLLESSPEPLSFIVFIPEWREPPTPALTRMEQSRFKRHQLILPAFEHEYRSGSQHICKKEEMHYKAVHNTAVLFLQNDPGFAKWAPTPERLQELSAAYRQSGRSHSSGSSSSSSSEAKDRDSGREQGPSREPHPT
inactive: [1] -0.018 | vorinostat -0.011 | silmitasertib 0.112 | [2] 0.036 | entospletinib 0.085

PSMB9 (UniProt P28065)
UniProt P28065, sequence (P28065 whole entry, looked up): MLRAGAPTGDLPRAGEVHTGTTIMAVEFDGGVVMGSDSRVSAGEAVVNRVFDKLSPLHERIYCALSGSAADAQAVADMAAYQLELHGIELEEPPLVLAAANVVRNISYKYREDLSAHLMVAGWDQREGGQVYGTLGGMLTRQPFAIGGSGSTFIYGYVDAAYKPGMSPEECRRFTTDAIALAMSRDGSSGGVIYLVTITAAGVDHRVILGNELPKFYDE
inactive: [1] 0.07 | vorinostat 0.057 | silmitasertib 0.008 | [2] 0.081 | entospletinib 0

PRKAR2B (UniProt P31323)
UniProt P31323, sequence (P31323 whole entry, looked up): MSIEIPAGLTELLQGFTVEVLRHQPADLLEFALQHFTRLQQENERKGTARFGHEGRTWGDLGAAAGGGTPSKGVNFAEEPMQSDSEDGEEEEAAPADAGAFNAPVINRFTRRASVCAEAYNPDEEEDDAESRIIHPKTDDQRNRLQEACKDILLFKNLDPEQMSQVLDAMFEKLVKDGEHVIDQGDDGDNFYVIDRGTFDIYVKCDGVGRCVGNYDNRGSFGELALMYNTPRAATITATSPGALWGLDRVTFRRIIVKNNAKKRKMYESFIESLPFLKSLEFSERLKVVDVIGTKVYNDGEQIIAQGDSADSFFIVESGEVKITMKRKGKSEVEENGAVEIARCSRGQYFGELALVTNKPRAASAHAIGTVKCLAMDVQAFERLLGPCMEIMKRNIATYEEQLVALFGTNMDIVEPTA
inactive: [1] 0.014 | vorinostat -0.093 | silmitasertib 0.009 | [2] 0.025 | entospletinib -0.055

PFKFB4 (UniProt Q16877)
inactive: [1] 0.007 | silmitasertib 0 | [2] -0.031 | entospletinib 0.051
active: vorinostat -0.369

PGRMC1 (UniProt O00264)
inactive: [1] -0.018 | vorinostat 0.113 | silmitasertib 0.017 | [2] 0.014 | entospletinib -0.02
